Test results taken from PubChem BioAssay.
A number with no mark means an inactive call. The rule behind the calls is not given here.

system: Aerobactin synthetase IucA (Klebsiella pneumoniae hvKP1); assay: IucA enzyme inhibition, primary screen, biochemical, Spectrum library (AID 1346200); settings: malachite green pyrophosphate, A620, at 8 µM, stronger effect = lower value;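 note: 100% = wells without compound and 0% = wells lacking enzyme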

SMILES | activity remaining [%]
CCC[C@@H]1C[C@@H](C(=O)N[C@H]([C@H]2O[C@H](SC)[C@H](O)[C@@H](O)[C@H]2O)[C@H](C)O)N(C)C1 | 111
O=c1c2ccccc2oc2ccc(O)cc12 | 122
CN1CCN(C(c2ccccc2)c2ccccc2)CC1 | 113
COc1cc(O)c(C(C)=O)c(OC)c1 | 104
NC(=NCCCCCCN=C(N)/N=C(\N)Nc1ccc(Cl)cc1)/N=C(\N)Nc1ccc(Cl)cc1 | 95.5
S=c1ccss1 | 84.5
CN(C)CC/C=C1\c2ccccc2Sc2ccc(Cl)cc21 | 110
COc1cc(NS(=O)(=O)c2ccc(N)cc2)nc(OC)n1 | 90.2
O=c1cc(-c2ccccc2)oc2cc(O)c(O)c(O)c12 | 122
CC(=O)Oc1ccccc1C(=O)Oc1ccccc1C(=O)O | 97.5
COc1ccc(-c2coc3c(OC)c(OC)cc(O)c3c2=O)cc1 | 105
O=C(Cc1ccccc1)NO | 109
CC(=O)N[C@@H](CCC(=O)O)C(=O)O | 92.3
COC1(C)CCC2OC2(C)CCC2C1CC2(C)C (centres undefined) | 113
CC(=O)O[C@H]1CC[C@@]2(C)C(C[C@H](OC(C)=O)[C@@]3(C)C4=CC(=O)OC(c5ccoc5)[C@]4(C)CCC23)C1(C)C (some centres undefined) | 119
C[C@@H]1CC[C@@]23CCC4(C)[C@@](C=CC5[C@@]6(C)CCC(=O)C(C)(C)C6CC[C@]54C)(OC2=O)C3[C@H]1C (some centres undefined) | 112
CC(=O)/C=C\[C@@H]1[C@@]2(C)CCCC(C)(C)C2CC[C@@]1(C)O (some centres undefined) | 95.5
CN(C)CCc1c[nH]c2ccc(CS(=O)(=O)N3CCCC3)cc12 | 128
CC(C)CC1C(=O)N2CCC[C@H]2C2(O)O[C@](NC(=O)C3C=C4c5cccc6[nH]c(Br)c(c56)C[C@H]4N(C)C3)(C(C)C)C(=O)N12 (some centres undefined) | 113
O=C(O)c1cn(-c2ccc(F)cc2)c2cc(N3CCNCC3)c(F)cc2c1=O | 118

SMILES | activity remaining [%]
O=c1c(O)c(-c2ccccc2)oc2ccccc12 | 92.5
C=CC1=C(C(=O)O)N2C(=O)[C@@H](NC(=O)/C(=N\O)c3csc(N)n3)[C@H]2SC1 (stereo in doubt) | 103
CC(=O)O[C@@H]1CC2C(C)(C)C(=O)C=C[C@]2(C)C2CC[C@@]3(C)[C@H](c4ccoc4)OC(=O)[C@H]4O[C@]43[C@@]21C (some centres undefined) | 104
CCCCN(CCCC)CCCOC(=O)c1ccc(N)cc1 | 90
CC(C)c1c(O)ccc2c1CCC1[C@@](C)(C=O)CCC[C@]21C (some centres undefined) | 99.8
COc1cc2c(cc1O)[C@@H](Cc1ccc(O)cc1)[N+](C)(C)CC2 | 75.4
COC1=CC(C)[C@@H]2C[C@H]3OC(=O)C[C@H]4C(C)=C(OC)C(=O)C([C@@]34C)[C@@]2(C)C1=O (some centres undefined) | 97.8
NC(=NCCC[C@H](N)C(=O)O)NC(CCC(=O)O)C(=O)O (some centres undefined) | 107
NS(=O)(=O)c1cc2c(cc1Cl)NC(C(Cl)Cl)NS2(=O)=O (centres undefined) | 108
CC(=O)Nc1ccc(S(=O)(=O)Nc2ccc([N+](=O)[O-])cc2)cc1 | 111
C=C1C(=O)OC2CC1C(OC(C)=O)C/C(C)=C/CC/C(C)=C/CC[C@]2(C)O (some centres undefined) | 123
COc1ccc(C(=O)CC(=O)O)c2c1C=CC(C)(C)O2 | 108
CC[C@@H](C(=O)C(C)[C@@H](O)[C@H](C)CCc1ccc(C)c(O)c1C(=O)O)C1OC(CC)(C2CC[C@](O)(CC)[C@H](C)O2)C[C@@H]1C (some centres undefined) | 111
Cc1ccnc(NS(=O)(=O)c2ccc(N)cc2)n1 | 122
CC(C)Oc1ccc2c(=O)cc(-c3ccccc3)oc2c1 | 114
C[N+](C)(C)CC(O)CC(=O)O (centres undefined) | 99.1
CCn1cc(C(=O)O)c(=O)c2cnc(N3CCNCC3)nc21 | 101
CC1(C)CC2C1CCC1(C)OC2(C)CCC1O (centres undefined) | 120
O=C(O)CCCCCCCCCCCCC1C=CCC1 (centres undefined) | 118
